CHX counter = Cycloheximide Counterscreen for Small Molecule Inhibitors of Shiga Toxin; cell reporter, cycloheximide protein synthesis inhibition counterscreen; AID 2314, 2010; 300,000 compounds, 12% hits; max response, %; in the data active = max response mostly above about 13%, no sharp cut-off; inactive = mostly below about 14%; also: read at 38.3 µM for the half of the compounds with a filed dose
Pf growth 96h = Primary qHTS for delayed death inhibitors of the malarial parasite plastid, 96 hour incubation. 320,000 compounds, 6.9% hits. Potency, µM (doses to about 28.7 µM), hits mostly inhibitors. P. falciparum luciferase reporter growth, 96 h
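Infected RBCs, 2% Hct / 0.05% parasitemia final; luciferase-reporter P. falciparum; cpd 96 h, 37 C, 5% CO2; luciferase detection reagent; luminescence.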
NS1 inh = qHTS Assay for Inhibitors of Influenza NS1 Protein Function. 270,000 compounds, 0.4% hits. Potency, µM (highest dose often 46.1 µM); calls by dose curve; also: actives are rising curves; nearly all actives have a fitted effect of over 50% in size
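Compounds were scored for reversing the slow growth caused by influenza A NS1 in S. cerevisiae, measured by optical density at 600 nm. Assay medium contained 2% galactose at pH 6.0; NS1-free yeast of the same strain were the positive control.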
Shiga inhibitor = A qHTS for Small Molecule Inhibitors of Shiga Toxin. AID 2315, 2010. inhibition, % at 38.7 µM. Vero cells, Shiga toxin protein synthesis inhibition reporter. 290,000 compounds, 9.2% hits; in the data active = inhibition mostly above about 28%, no sharp cut-off; inactive = mostly below about 43%
Pf growth 48h = Primary qHTS for delayed death inhibitors of the malarial parasite plastid, 48 hour incubation; P. falciparum luciferase growth in erythrocytes, 48 h; Potency, µM (top dose mostly 28.7 µM), most hits filed as inhibitors; 310,000 compounds, 5.9% hits; AID 504832, 2011
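Growth was read as firefly luciferase luminescence after a 48 h, 37 C, 5% CO2 exposure of compounds to reporter-bearing P. falciparum cultures (0.1% parasitemia, 2% hematocrit final) in Albumax-supplemented RPMI 1640.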
Large screens that a line does not name were inactive. A selection: hits, their analogues and other compounds. The true share with any hit is near 21%. Unless noted, calls follow the shape of the dose curve; as a rule, active = well fitted inhibition curve with a large enough effect; inconclusive = small, poorly fitted or top-dose-only effect, or another doubt; inactive = no such curve, though single readings can be large or run the other way.

CC(C)(ONC(=O)Nc1ccccc1Cl)C(=O)O	none
O=C1C(Cl)=C(Nc2ccc(S(=O)(=O)Nc3ccccn3)cc2)C(=O)c2ccccc21	none (no result: CHX counter, Pf growth 96h, Shiga inhibitor, Pf growth 48h)
Cc1cccc(NC(=O)CSc2ccc3nnc(-c4cccnc4)n3n2)c1	Pf growth 48h inconclusive
CC(NC(=O)C1CCN(S(=O)(=O)c2ccc3c(c2)NC(=O)CO3)CC1)c1ccccc1 (stereo not given)	none
O=S(=O)(N/N=C/c1ccccc1OCc1ccc(Cl)cc1)c1ccccc1	CHX counter 23.0, Pf growth 96h inconclusive, Shiga inhibitor active
CCOc1ccc(NC(=S)NC(=O)/C=C/c2ccc(Br)cc2)c([N+](=O)[O-])c1	none
CCOC(=O)CCSc1nc(C)c2cc(C)c(C)cc2n1	CHX counter 30, Shiga inhibitor 44
CC(C)(C)c1ccc(C(=O)CCCN2CCC(OC(c3ccccc3)c3ccccc3)CC2)cc1	Pf growth 96h 7.57µM, Pf growth 48h 9.53µM (no result: CHX counter, NS1 inh, Shiga inhibitor)
CCCCn1c(N)c(N(Cc2ccccc2OC)C(=O)c2ccc([N+](=O)[O-])s2)c(=O)[nH]c1=O	Pf growth 96h 9.28µM, Pf growth 48h 10.4µM (no result: CHX counter, NS1 inh, Shiga inhibitor)
CC(Oc1ccccc1Cl)C(=O)Nc1ccc(S(=O)(=O)N2CCCC2)cc1 (stereo not given)	Pf growth 48h 13.1µM (no result: CHX counter, NS1 inh, Shiga inhibitor)
COc1ccccc1CNC(=O)C1CC(c2cccc([N+](=O)[O-])c2)=NO1 (stereo not given)	none
O=C(NCCOc1ccccc1Cl)c1cc(F)c(F)cc1Cl	CHX counter 53, Shiga inhibitor 74
CC(NC(=O)c1ccccc1Cl)C1COc2ccccc2O1 (stereo not given)	CHX counter 31, Shiga inhibitor 51
CCOC(=O)Cn1nc(/C=C/c2ccc(C)cc2)ccc1=O	none
O=C(NCCc1ccc(C(F)(F)F)cc1)C1CCC(=O)N(CCCN2CCCC2=O)C1 (stereo not given)	CHX counter 12, Pf growth 96h 15µM
Cc1cc(C)[n+](C)n1CC(O)Cn1c2ccccc2c2ccccc21 (stereo not given)	Pf growth 48h 0.59µM (no result: NS1 inh)
CC(=O)c1cccc(CN2CCCC(C(=O)Nc3ccc(-c4ccco4)cc3)C2)c1 (stereo not given)	Pf growth 48h 10µM
COc1ccccc1CNC(=O)CCNS(=O)(=O)c1cc(Br)cnc1N	none
CCOCCCNC(=O)CCn1nc(-c2ccc(Cl)cc2)ccc1=O	none
COc1ccc(NC(=O)C(CC(=O)O)Cc2ccccc2)cc1 (stereo not given)	Pf growth 96h 7.4µM
O=C(C1CCCCC1)N1CCN(S(=O)(=O)c2cccc([N+](=O)[O-])c2)CC1	none
COc1ccc(Cl)cc1N(C(=O)c1ccco1)C(C(=O)NC1CCCC1)c1ccncc1 (stereo not given)	Pf growth 96h inconclusive
COc1ccc(C(=O)NNC(=O)c2ccccc2[N+](=O)[O-])cc1Br	none
CN(C)S(=O)(=O)c1cc(NC(=O)COC(=O)CCSc2ccc(Cl)cc2)ccc1Cl	Pf growth 96h inconclusive
COc1ccc(/C=C/C(=O)OCC(=O)NC(=O)NC(C)(C)C)cc1	none (no result: NS1 inh)
CCC(=O)N1c2ccc(C)cc2C2=NNC(=S)NC21O (stereo not given)	none (no result: Pf growth 48h)
c1ccc(CCn2nnnc2C(c2cccnc2)N2CCN(c3nc4ccccc4s3)CC2)cc1 (stereo not given)	Pf growth 48h 13µM
CC(C)(C)OC(=O)n1cc(/C=N/NC(=O)c2ccco2)c2ccccc21	CHX counter 37, Shiga inhibitor 68
Cc1ccc(NC(=O)COC(=O)c2ccc3c(c2)OCCO3)cc1S(=O)(=O)N1CCOCC1	none (no result: NS1 inh)
COc1ccc(C2CCCN2C(=S)Nc2ccc(C)cc2Cl)cc1OC (stereo not given)	Shiga inhibitor 63.8 (no result: NS1 inh)
COc1ccc2c(c1)C(=O)N1[C@H]3c4cc(Br)ccc4OC[C@@H]3[C@H](c3ccccc3)[C@]1(C)C(=O)N2	Pf growth 96h 11.7µM, Pf growth 48h inconclusive (no result: CHX counter, NS1 inh, Shiga inhibitor)
Cc1c(Cl)cccc1NC(=O)c1cc(-c2ccc(O)cc2)on1	none (no result: CHX counter, Pf growth 96h, Shiga inhibitor, Pf growth 48h)
O=C1c2ccccc2NC(c2cccc([N+](=O)[O-])c2)N1CCc1ccccc1 (stereo not given)	CHX counter 44.0, Pf growth 96h inconclusive, Shiga inhibitor 73.8, Pf growth 48h inconclusive
CCOc1ccc(OCC(O)CN2CCc3ccccc3C2)cc1 (stereo not given)	none (no result: Pf growth 48h)
COc1ccc(/C=C2\CCCC3C2=NN(C(=O)CSc2ncn[nH]2)C3c2ccc(OC)cc2)cc1 (stereo not given)	Pf growth 96h inconclusive, NS1 inh inconclusive, Pf growth 48h inconclusive
CCC[C@@H](O)c1cc2cc(OC)c(OC)cc2c(=O)o1	Pf growth 96h 2.6µM (no result: CHX counter, NS1 inh, Shiga inhibitor)
O=C(Nc1ccon1)c1ccc(OC2CCCC2)cc1	CHX counter 64, Pf growth 96h 5.2µM, Shiga inhibitor 92
COc1cc2c(-c3ccc4cc[nH]c4c3)c(-c3ccsc3)oc(=O)c2cc1OC	Pf growth 96h 2.3µM, Pf growth 48h inconclusive (no result: CHX counter, NS1 inh, Shiga inhibitor)
Cc1[nH]n(-c2ccccc2)c(=O)c1C=NC1CCCCCC1	CHX counter 20
Cc1ccc(N2CCN(S(=O)(=O)N3CCCCC3)CC2)c(C)c1	Pf growth 96h inconclusive
O=C(/C=C/c1c(F)cccc1Cl)NCc1ccc2c(c1)OCO2	none
Cc1cc(NC(=O)CSc2nnc(Cc3ccccc3)o2)no1	none (no result: Pf growth 96h)
C[C@H](O)[C@@H]1C(=O)N2C(C(=O)O)=C(SCCN=CN)C[C@@H]12	none (no result: CHX counter, NS1 inh, Shiga inhibitor)
CNC(=S)N/N=C/c1cn(CCOc2ccc(OC)cc2)c2ccccc12	Pf growth 96h 5.9µM, NS1 inh inconclusive, Pf growth 48h inconclusive
Cc1cc(C)cc(C(=O)NCC(=O)OCc2nc(N)nc(Nc3ccccc3C)n2)c1	none (no result: CHX counter, NS1 inh, Shiga inhibitor)
CN(c1ccc(C(=O)NC2CCCC2)cc1)S(=O)(=O)c1ccc(Cl)cc1	none
COc1cc(C2Nc3ccccc3C(=O)N2c2ccccc2)ccc1O (stereo not given)	CHX counter 46.5, Shiga inhibitor 122.6 (no result: Pf growth 96h)
Cc1cccc(NC(=O)CC(=O)Nc2cccc(C)c2)c1	none (no result: Pf growth 48h)
COc1ccc(-c2cccc(-c3cc(=O)oc4cc5c(cc34)OCO5)c2)cc1	CHX counter 30 (no result: Pf growth 96h, NS1 inh, Pf growth 48h)
O=C(Nc1ccc(Cl)c(Cl)c1)OCc1cncs1	CHX counter 39, Shiga inhibitor 42 (no result: Pf growth 48h)
Oc1cccc(/C=N/Nc2cc(N3CCCC3)nc(N3CCCC3)n2)c1	Pf growth 96h inconclusive, Pf growth 48h 2.9µM
CCOc1ccc2nc(N/C(N)=N/C(=S)Nc3ccc(OC)cc3)nc(C)c2c1	Pf growth 96h inconclusive, Pf growth 48h 4.15µM

From PubChem BioAssay
